HPGD inh = qHTS Assay for Inhibitors of HPGD (15-Hydroxyprostaglandin Dehydrogenase); 15-hydroxyprostaglandin dehydrogenase [NAD(+)] (Homo sapiens), P15428; Potency, µM, hits mostly inhibitors; AID 894, 2007; 150,000 compounds, 4.3% hits; purified HPGD, NADH fluorescence kinetic, PGE2 substrate
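NADH formation kinetics: reaction with 30 uM PGE2 and 1 mM NAD+ (final), 20 nM enzyme, Tris-HCl pH 8 with Tween 20, after 15 min compound preincubation at room temperature. Fluorescence change, last versus first of five reads.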
12-hLO inh = qHTS Assay for Inhibitors of 12-hLO (12-human lipoxygenase) | Polyunsaturated fatty acid lipoxygenase ALOX12 (Homo sapiens), P18054 | purified 12-hLO, xylenol orange hydroperoxide absorbance | Potency, µM (series often up to 57.1 µM), usual class: inhibitors | 150,000 compounds, 0.12% hits; active = well fitted inhibition curve with a large enough effect; inconclusive = small, poorly fitted or top-dose-only effect; note: nearly all actives have a fitted effect of over 55% in size
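Hydroperoxide formation by human 12-lipoxygenase from 40 uM arachidonic acid was followed colorimetrically via ferric-xylenol orange complex, using the 573/405 nm absorbance ratio. Enzyme concentration was 150 nM, with 30 min reaction at room temperature.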
ALDH1A1 inh = qHTS Assay for Inhibitors of Aldehyde Dehydrogenase 1 (ALDH1A1). Aldehyde dehydrogenase 1A1 (Homo sapiens), P00352. Purified ALDH1A1, NADH fluorescence, propionaldehyde substrate. Potency, µM (series often up to 75.3 µM), most hits filed as inhibitors. 220,000 compounds, 7.3% hits. AID 1030, 2008
Target sequence (P00352 whole entry, looked up): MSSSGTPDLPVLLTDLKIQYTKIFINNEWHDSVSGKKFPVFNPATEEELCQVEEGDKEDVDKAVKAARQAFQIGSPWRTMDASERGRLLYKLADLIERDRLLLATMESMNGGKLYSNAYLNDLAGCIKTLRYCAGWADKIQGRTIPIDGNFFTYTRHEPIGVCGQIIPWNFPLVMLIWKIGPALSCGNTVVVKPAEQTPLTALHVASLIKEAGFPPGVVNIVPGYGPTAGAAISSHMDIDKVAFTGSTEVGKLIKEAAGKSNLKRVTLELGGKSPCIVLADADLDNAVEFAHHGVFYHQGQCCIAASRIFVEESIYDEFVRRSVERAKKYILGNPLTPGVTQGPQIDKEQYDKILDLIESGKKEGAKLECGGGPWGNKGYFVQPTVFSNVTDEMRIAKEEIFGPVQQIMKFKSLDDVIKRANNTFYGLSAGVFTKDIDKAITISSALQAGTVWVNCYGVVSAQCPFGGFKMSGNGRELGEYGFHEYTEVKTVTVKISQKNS
PNC assembly inh = High Content Assay for Compounds that inhibit the Assembly of the Perinucleolar Compartment; PC3M PTB-GFP, PNC prevalence imaging, 16 h; stronger effect = lower value; activity change (PNC), negative = inhibition, % at 10 µM; 140,000 compounds, 3.1% hits; AID 2417, 2010;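 active = readout at or below -70, meaning at least 70% loss of cells showing the perinucleolar compartment, a nuclear body marking cancer cells; inconclusive = readout between -30 and a set limit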
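Compounds are pinned in duplicate onto adhered PC3M cells stably expressing GFP-tagged PTB and incubated 16 h at 37 C. Cells are then fixed, nuclei stained with Hoechst, and PNC-positive cells counted.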
Lamin A splicing = qHTS Assay for Modulators of Lamin A Splicing. HeLa LMNA splicing GFP/RFP minigene ratio, 48 h. Potency, µM (highest dose often 46.1 µM), hits mostly inhibitors. 200,000 compounds, 0.01% hits. AID 1487, 2009; active = well fitted inhibition curve with a large enough effect in the signal ratio, with a control signal flat, not every such curve was filed as active; inconclusive = small, poorly fitted or top-dose-only effect, or effect the other way, or a change in a side signal; the % refers to the signal ratio
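S3 HeLa cells stably expressing lamin A-EGFP splicing minigene plus DsRed2, 600 cells/well, 48 h compound exposure at 37C. Laser-scanning cytometry; analysed as GFP (500-530 nm)/RFP (575-640 nm) total intensity ratio; 0.5% DMSO vehicle.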
A number is an active result; n = inactive; u = inconclusive; x = no result given; [ ] = another dose, or the depositor's remark. Compounds with a hit are over-represented: about 10% of the library has one in this group of screens. Unless noted, calls come from the whole dose curve; as a rule, active = well fitted inhibition curve with a large enough effect (not every such curve was filed as active); inconclusive = small, poorly fitted or top-dose-only effect, or another doubt; inactive = no such curve, though single readings can be large or run the other way.

SMILES	HPGD inh	12-hLO inh	ALDH1A1 inh	PNC assembly inh	Lamin A splicing
Cc1ccc(O)c(-c2cc3ccccc3[nH]2)c1	u	n	u	n	u
CCC/C(O)=C1\C(=O)CC(C)(C)CC1=Nc1ccc(OC)cc1OC	n	n	n	-139.2	u
CCn1c(C)cc(/C=C2/SC(=S)N(CC(=O)O)C2=O)c1C	x	x	n	x	n
Cc1ccc(-c2nn(CCC#N)cc2C=C(C#N)C#N)cc1	n	n	20µM	n	n
CCC(=O)Nc1c(C)cc(C)cc1Cl	n	n	n	u	n
O=c1[nH]c(NCCO)nc2c1C1(CCCCC1)Cc1ccccc1-2	u	n	u	n	n
CC1CC(=O)C2=C(C1)OC(N)=C(C#N)C2c1coc2ccccc2c1=O (configuration not stated)	n	n	18µM	n	n
COc1ccc(-n2c(=O)cc(N3CCN(c4ccccc4F)CC3)[nH]c2=O)cc1	n	n	4µM	u	n
Cc1cc(C(=O)c2ccc(C(C)(C)C)cc2)c(NC(=O)CCl)s1	n	n	11µM	n	u
Cc1nc2cc(NC(=O)c3ccc(N4C(=O)CCC4=O)cc3)ccc2s1	x	x	n	x	u
CC(C)c1ccc(/C=C2\CC/C(=C\C=N\N(C)C)C2=O)cc1	n	u	0.4µM	n	n
Cc1c(C(=O)NN2CCOCC2)nn(-c2ccc(Cl)cc2Cl)c1-c1ccc(I)cc1	n	n	n	x	x
CCc1nc(Oc2cccc(F)c2)c2oc3ccccc3c2n1	x	x	x	x	n
Cc1cnc(CNc2ncnc3ccc(-c4ccc(N(C)C)cc4)cc23)cn1	x	x	n	x	n
Cc1cc(NS(=O)(=O)Cc2ccccc2)cc(C)c1OCC(=O)N1CCOCC1	n	n	n	-96	n
O=C(COC(=O)c1ccc(Br)o1)Nc1nc2c(F)c(F)c(F)cc2s1	x	x	22.4µM	x	n
O=C(CCCCC(=O)NCc1cccs1)NCc1cccs1	n	n	n	n	n
COc1ccc(C(=O)N2CCC[C@@]3(CCN(Cc4ccccc4)C3)C2)cc1	u	n	u	x	x
Cc1noc(/C=C/N(C)C)c1S(=O)(=O)N1CCc2ccccc21	n	n	5.62µM	n	u
CO[C@@H]1COC(=O)CC=C[C@@H](C)[C@@H]2C=C[C@H](O)[C@@H](COC(=O)C/C=C\[C@H]1C)O2	x	x	n[13.5 µM]	x	x
CN1CCN(C(=O)C2=C[C@@H](c3ccccc3)C[C@@H](OCc3ccc(CO)cc3)O2)CC1	x	x	13µM	x	x
O=C(NC1CC1)c1sc2cc([N+](=O)[O-])ccc2c1Cl	25µM	n	n	n	n
C#CCN(C)CCCOc1ccc(Cl)cc1Cl	14µM	n	n	n	n
O=C(O)c1cc(=O)c2c(Cl)cc(Cl)cc2[nH]1	28µM	n	n	x	n
CCOC(=O)c1c(NC(=O)CNCCOC)sc2c1CCCC2	n	n	25µM	n	n
SMILES	HPGD inh	12-hLO inh	ALDH1A1 inh	PNC assembly inh	Lamin A splicing
CCOc1cc(C2CC(=O)Nc3c2c(C)nn3-c2nc(C)cc(C)n2)ccc1O (configuration not stated)	x	x	x	x	n
Cc1ccc(S(=O)(=O)Nc2cc(NC(=O)CN3CCOCC3)ccc2Cl)cc1	n	n	18µM	u	n
Cc1cc(C)cc(-n2c(SCC(=O)Nc3nnc(C)s3)nc3c([nH]c4ccccc43)c2=O)c1	x	x	x	x	n
CC(=O)c1ccc2c3c(ccc(O)c13)CC2	14.1µM	n	u	u	n
COC(=O)CCS(=O)(=O)c1nc(-c2ccccc2)cc(C(F)(F)F)n1	28.2µM	n	n	n	u
CCO/N=C(/c1nonc1N)N1CCN(c2ccc([N+](=O)[O-])cc2)CC1	n	n	11µM	n	n
COc1cc(-n2c(C)nc3cc(C(=O)N4CCOCC4)ccc32)cc(OC)c1OC	31.6µM	n	n	u	n
CCn1nnc(NC(=O)c2cccnc2Cl)n1	n	n	n	n	n
O=C(Oc1cccc(C(=S)N2CCCCC2)c1)c1ccccc1	x	x	2.5µM	x	u
O=C(Nc1nnc(COc2ccc(Cl)cc2)s1)C1CCCO1 (configuration not stated)	17.8µM	n	10µM	u	n
CCOC(=O)c1cc(-c2ccccc2)n(CCC(=O)Nc2ccc(Cl)c(C(F)(F)F)c2)c1C	x	x	x	x	n
COCCNC(=O)c1ccc(Cn2c(=S)[nH]c3cc4c(cc3c2=O)OCO4)cc1	12.6µM	n	n	u	n
COc1ccc(CCC(=O)NCCCNC(=O)CCc2ccc(OC)cc2)cc1	n	n	n	n	n
Cc1ccc(NC2Sc3ccccc3NC2=O)cc1 (configuration not stated)	x	x	25µM	x	n
COc1ccccc1NS(=O)(=O)c1ccc(O)c(C(N)=O)c1	n	n	u	u	n
CC1CCC2C(C)(C)C3CC12CC[C@]3(C)O (some centres not stated)	n	n	u	x	u
COc1cc2c(cc1OC)C(C(C(=O)N(CCc1ccc(OC)c(OC)c1OC)CCc1ccc(OC)c(OC)c1OC)c1ccccc1)=NCC2 (configuration not stated)	n	n[0.00818 µM]	u	x	x
CCCCNC(=S)Nc1cc([N+](=O)[O-])ccc1C	14.1µM	n	n	n	n
C=C1CCC2C(CC2(C)C)C(=C)CC/C1=N/O (configuration not stated)	n	n	n	x	u
CCCN=C1NC(=O)C(CC(=O)NCCc2ccccc2)S1 (configuration not stated)	x	x	28.2µM	x	n
N#C/C(=C\c1ccc(O)c(O)c1)C(=O)NCCc1ccccc1	25µM	u	u	x	u
CC(C)CC(=O)N1CCN(Cc2cccc(F)c2)CC1	n	n	n	n	n
CCOC(=O)C1=C(C)NC(=S)NC1c1ccc(-c2cccc(Cl)c2C)o1 (configuration not stated)	n	u	0.89µM	n	u
COc1ccccc1NC(=O)Cn1cnc2c(oc3ccccc32)c1=O	n	n	n	n	n
Cc1[nH]n(-c2ccccc2)c(=O)c1C(C[N+](=O)[O-])c1ccc(Br)cc1 (configuration not stated)	u	n	22µM	n	u
SMILES	HPGD inh	12-hLO inh	ALDH1A1 inh	PNC assembly inh	Lamin A splicing
Cc1ccc(N2CC(C(=O)Nc3ccc(Br)cc3)CC2=O)cc1 (configuration not stated)	x	x	x	x	n
CCCOc1cccc(OCCSc2nc(C)cc(=O)[nH]2)c1	n	n	n	-85.7	u
O=C(CSCc1c(Cl)cccc1Cl)Nc1ccc2c(c1)OCCO2	n	n	u	-83.4	u
COCCn1c(CNC(=O)c2ccccc2C)nc2cccnc21	x	x	x	x	n
S=c1[nH]nc(-c2ccco2)n1-c1ccc(Cl)cc1	x	x	n	x	n
CCOc1ccccc1NC(=O)CN(c1ccc(OC)cc1)S(=O)(=O)c1c(C)noc1C	n	n	n	-97	u

Screens (PubChem BioAssay)
